From PubChem
This is one part of a sample in which hits are shown more often than they occur.
GIRK2 act: activators of NPY4-receptor-primed GIRK2 channels, summary, cell-based, HEK293, thallium flux. G protein-activated inward rectifier potassium channel 2 (Homo sapiens), P48051. HEK293 GIRK2/NPY4 cells, thallium flux fluorescence. activation (% efficacy), % for hits at 37.5 µM. 34,000 tested, under 10 active;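 active = primary screen hit, no activity in plain HEK293 cells, and in GIRK2-only cells above 5% efficacy rising with concentration; inactive = the rest, including fluorescent compounds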;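 also: efficacy is normalized control-subtracted fluorescence 15 s after thallium addition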
Target sequence (P48051 whole entry, looked up): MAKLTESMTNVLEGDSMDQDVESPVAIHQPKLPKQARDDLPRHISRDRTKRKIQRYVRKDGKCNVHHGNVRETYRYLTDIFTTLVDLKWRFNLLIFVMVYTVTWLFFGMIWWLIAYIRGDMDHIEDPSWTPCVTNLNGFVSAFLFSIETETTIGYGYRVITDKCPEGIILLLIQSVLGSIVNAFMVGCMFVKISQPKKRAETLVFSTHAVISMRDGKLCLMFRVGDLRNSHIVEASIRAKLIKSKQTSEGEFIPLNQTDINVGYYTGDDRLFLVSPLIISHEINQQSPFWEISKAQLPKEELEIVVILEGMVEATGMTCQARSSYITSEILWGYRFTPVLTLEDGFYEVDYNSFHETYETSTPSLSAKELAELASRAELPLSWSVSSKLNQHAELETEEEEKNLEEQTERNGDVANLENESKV
AMPAR-TARP mod: modulators of GluA2-stargazin AMPA receptor complexes, primary screen, cell-based, membrane potential dye. Voltage-dependent calcium channel gamma-2 subunit (Mus musculus) + Glutamate receptor 2 …. HEK293 GluA2+stargazin, membrane potential dye (FDSS), glutamate EC50; hits were called plate by plate, in both directions. calls only at 30 µM. hit rate 3.5% among 40,000. AID 1259245, 2017;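 active = any of four per-well response measures lying three or more SD from its plate-wide compound average, in either direction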
Active calls of the source: *; i = inactive; / = no result given; + = active, no number.

SMILES	GIRK2 act	AMPAR-TARP mod
COc1ccccc1CCNC(=O)CCc1c(C)nn(-c2nc(C)cc(=O)[nH]2)c1C	i	i
CNc1nn(CC(=O)NCc2ccccc2Cl)c(N)c1-c1nc(-c2ccccc2C)no1	i	i
Cc1ccc(C(CNS(=O)(=O)c2ccc(Cl)cc2)N2CCOCC2)cc1 (stereo not drawn)	/	i
CCOc1cccc2sc(NC(=O)c3c(C)cnn3C)nc12	i	/
Cc1cc(C)n(CC(=O)Nc2ccccc2F)c(=O)c1-c1nc(-c2ccc(Cl)cc2)no1	i	i
O=C(NCc1ccccc1Cl)C(=O)NCC1(O)CCc2ccccc21 (stereo not drawn)	i	i
O=S(=O)(CCCOc1ccc(F)cc1)NC1CCN(Cc2ccccc2)CC1	i	+
COc1ccc(-c2nnc(NC(=O)Cc3ccc(SC)cc3)o2)c(OC)c1	/	+
O=[N+]([O-])c1ccc(O)c(/C=C/c2ccc3cccc(O)c3n2)c1	/	i
NCC(O)COCC1COc2ccccc2O1 (stereo not drawn)	i	i
O=S(=O)(c1ccc(Br)cc1)N1CCCN(S(=O)(=O)c2ccc(Br)cc2)CC1	/	i
Cc1ccc(S(=O)(=O)c2c(C)nn(C(C)(C)C)c2OC(=O)c2cccc(C)c2)cc1	/	i
C=CCN1CC(c2nc3ccccc3n2C(C)c2ccccc2)CC1=O (stereo not drawn)	/	+
CC(O)CNc1nc2c(c(=O)[nH]c(=O)n2C)n1CC(O)COc1ccc(Cl)cc1 (stereo not drawn)	/	i
CCOc1ccc(CC(=O)Nc2nc3cc(OC)c(OC)cc3s2)cc1	/	i
O=C(NCCn1ncc2c(N3CCN(c4ccccc4)CC3)ncnc21)c1cccc(Cl)c1	i	i
COc1ccc(OCC(O)CNC(C)(C)C)c(C(C)(C)C)c1 (stereo not drawn)	/	i
CC(C)(C)NC(=O)NCC1(O)CCOCC1	i	i
CCOc1ccc(-c2cc(=O)n(CC(=O)NCCn3nc(-c4ccc(F)cc4)ccc3=O)cn2)cc1	i	i
CC(=O)Nc1ccc(S(=O)(=O)Nc2ccc3c(c2)N(C(=O)C2CC2)CC3)cc1	i	i
CCCS(=O)(=O)N1CCCc2ccc(NS(=O)(=O)c3cc(C)c(C)cc3OC)cc21	/	i
CSCCn1c(=NC(=O)c2ccn(C)n2)sc2cc3c(cc21)OCCO3	i	+
COC(=O)CSc1nc(-c2ccc(F)cc2)cc(C(F)(F)F)n1	/	+
O=C(NCC1CCN(C(=O)COc2ccccc2)CC1)c1ccccc1Cl	i	i
CC(=O)Nc1ccc(OCC(O)CN2CCOCC2)cc1 (stereo not drawn)	/	i
SMILES	GIRK2 act	AMPAR-TARP mod
Cc1cccc(C)c1N1CCN(C(=O)c2ccc3c(c2)OCO3)CC1	/	+
O=C(Nc1ccc(OC(F)(F)F)cc1)c1ccc(S(=O)(=O)NCc2cccs2)o1	i	+
C=CCn1c(SCC(=O)NCc2ccco2)nc2scc(-c3ccccc3Cl)c2c1=O	i	+
Cc1cc(C)c2c(n1)sc1c(=O)n(CC(=O)Nc3ccc(F)cc3Cl)cnc12	/	i
CC(=O)N1CCN(c2oc(-c3ccccc3)nc2S(=O)(=O)c2ccccc2)CC1	i	i
COc1ccc2cc(S(=O)(=O)N3CCC(C(N)=O)CC3)ccc2c1	i	/
CC(=O)N1CCN(S(=O)(=O)c2ccc(C(=O)Nc3cccc(C)c3)cc2)CC1	i	i
Cc1cccn2c(=O)c(C=NCCO)c(NCc3ccco3)nc12	/	+
COc1ccc(-c2ccc(=O)n(CCCC(=O)NCc3ccccc3)n2)cc1OC	i	i
Cc1ccc(C(=O)Nc2nnc(-c3cc(C)n(C)n3)o2)cc1C	i	i
Cc1cc(CN2CCC(CNC(=O)C(=O)NCc3cccs3)CC2)c(C)o1	i	i
CC1=NN(c2ccccc2)C(=O)C1C(=O)c1sc(-c2ccccc2)nc1C (stereo not drawn)	i	i
COc1ccc(C)cc1S(=O)(=O)N1CC(C)CC(C)C1 (stereo not drawn)	/	i
Cc1ccccc1CC(=O)NCCn1nc(-c2cccs2)ccc1=O	i	+
CC(C)C(=O)Nc1ccc(S(=O)(=O)Nc2ccc3c(c2)N(C(=O)C(C)(C)C)CC3)cc1	i	i
CCOc1ccc2ccccc2c1C(=O)NCC1COC2(CCCCC2)O1 (stereo not drawn)	i	+
CNC(=O)c1ccsc1NC(=O)C1CCCN1S(C)(=O)=O (stereo not drawn)	i	i
COc1ccc(S(=O)(=O)CC(=O)Nc2sc3c(c2C(N)=O)CCN(C(C)=O)C3)cc1	i	i
Cc1ccc(S(=O)(=O)CCCC(=O)Nc2nc(-c3cc([N+](=O)[O-])cs3)cs2)cc1	i	+
Cc1ccc(-c2ccc(SCC(=O)NC3CCCCC3)nn2)c(C)c1	i	+
O=C(CS(=O)(=O)c1ccc(Br)s1)N1CCN(c2ccccc2F)CC1	i	i
O=C(Nc1ccc2cn[nH]c2c1)c1ccc2nc[nH]c2c1	i	i
CCOC(=O)COc1ccc2c(=O)c(-c3ccccc3)c(C)oc2c1	/	i
O=C(N1CCC(c2nnc(-c3ccc(F)cc3)o2)CC1)C1(c2cccs2)CCCC1	i	+
Cc1ccc(-c2nnc(NC(=O)c3ccc(S(=O)(=O)N4CCCCC4)cc3)o2)cc1C	i	i
SMILES	GIRK2 act	AMPAR-TARP mod
Cc1ccccc1-c1ccc(N2CCN(C(=O)Cc3cccs3)CC2)nn1	i	i
CCCn1c(=O)c2c(nc3n(-c4cc(OC)ccc4OC)c(-c4ccccc4)cn23)n(C)c1=O	/	+
COCCNC(=O)C(=O)NCC1CCN(C(=O)c2ccccc2F)CC1	i	i
O=S(=O)(c1cccs1)N1CCN(Cc2nnnn2-c2ccc(Cl)cc2)CC1	i	i
CC(C)(C)C(=O)N1CCc2ccc(NC(=O)C3c4ccccc4Oc4ccccc43)cc21	i	i
Cc1nnc(NC(=O)c2ccc(S(=O)(=O)Nc3ccc(OC(F)(F)F)cc3)o2)s1	i	i
CCOc1ccccc1NC(=O)C(=O)NCC1CCN(c2ncccn2)CC1	i	i
O=C(C1COCC(=O)N1Cc1ccccc1)N1CCN(c2cccc(Cl)c2)CC1 (stereo not drawn)	i	+
COc1cccc(C(CNC(=O)C(=O)Nc2cc(C)nc3ccccc23)N2CCOCC2)c1 (stereo not drawn)	i	i
O=C(NCCOc1cccc(C(F)(F)F)c1)c1ccc([N+](=O)[O-])cc1	i	+
COc1cc(OC)c(NC(=O)NCCNc2nc(C)cc(N3CCCCC3)n2)cc1Cl	i	+
COc1cccc(C(=O)NCCS(=O)(=O)N2CCC3(CC2)OCCO3)c1	/	+
COc1ccc(CCS(=O)(=O)NCC2CCN(C)CC2)cc1	i	i
CC(c1ccccc1)n1c(N2CCCCCC2)nc2c1c(=O)n(C)c(=O)n2C (stereo not drawn)	i	+
O=C(Nc1c(Cl)cccc1Cl)C1CCCCC1	/	+
CCOc1ccccc1NC(=O)C(=O)NCc1nc(-c2ccccc2)no1	i	i
Cc1cccc(NC(=O)Cn2cccc(-c3nc(-c4ccc(Br)cc4)no3)c2=O)c1	i	i
O=C(NC12CC3CC(CC(C3)C1)C2)N1CCC(c2cccs2)CC1	i	+
